Compound activity (PubChem BioAssay)
Sm TGR inh: qHTS Assay for the Inhibitors of Schistosoma Mansoni Peroxiredoxins; purified TGR, DTNB reduction, TNB absorbance 405 nm; Potency, µM (highest dose often 114 µM), for the others: at the highest dose activity change, negative = inhibition, most hits filed as inhibitors; 3% of 360,000 active; AID 485364, 2010; also: nearly all actives have a fitted effect of over 60% in size
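TGR 20 nM + NADPH 100 uM (dispensed conc.), cpd preinc 15 min RT; start with NADPH (500 uM addition) then DTNB (15 mM addition). Kinetic TNB absorbance, 405 nm filter. Four-parameter Hill fit across titration.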
Marburg entry inh: qHTS for inhibitors of binding or entry into cells for Marburg Virus. Potency, µM (series often up to 37.8 µM), for inactives: top-dose activity change, negative = inhibition, most hits filed as inhibitors. AID 540276, 2011. 1.8% of 300,000 active. Marburg virus pseudotyped entry inhibition, cell reporter; calls by dose curve; tested in HEK293 cells
RE007 growth inh: qHTS Assay for Inhibitors of the HIV-1 protein Vpr; S. pombe RE007 Vpr strain, BacTiter-Glo ATP luminescence, 24 h; Potency, µM (top dose mostly 92.2 µM), for the others: at the highest dose activity change, negative = less growth, hits mostly inhibitors; 0.21% of 360,000 active; AID 651644, 2012; active = well fitted falling curve with a large enough effect; inconclusive = small, poorly fitted or top-dose-only effect; inactive = no such curve, though single readings can be large or run the other way; also: nearly all actives have a fitted effect of over 50% in size
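Fission yeast strain RE007, carrying one chromosomally integrated HIV-1 vpr copy, was seeded at OD 0.01 in PMG+AL medium with 23 nL pinned compound. After 24 h at 30 °C and 99% humidity, viability was read by BacTiter-Glo luminescence.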
FMDV inh: High Throughput Screening for Foot and Mouth Disease Virus Antivirals; Potency, µM (titrated, usually from 57.9 µM), for inactives: top-dose activity change, negative = inhibition, actives largely listed as inhibitors; FMDV antiviral cell-based qHTS; 1.2% of 410,000 active; calls by dose curve; tested in HEK293T cells; also: read-out not given here; nearly all actives have a fitted effect of over 45% in size
HCV inh: qHTS Assay for Inhibitors of Hepatitis C Virus (HCV); 3.4% of 340,000 active; AID 651820, 2012; Huh7.5.1 HCVcc-Cre infection, luciferase reporter, 44 h; Potency, µM (titrated, usually from 41.8 µM), without a hit: at the highest dose activity change, negative = inhibition, usual class: inhibitors
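Compounds are dispensed onto cells plated 4 h earlier at 1,000 per well, with HCVcc-Cre virus (about 0.5 moi) added next. Following 44 h of culture, luminescent signal is measured for 15 sec after 15 min with substrate at room temperature.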
Lassa entry inh: qHTS for Inhibitors of binding or entry into cells for Lassa Virus. Potency, µM (titrated, usually from 37.9 µM), inactives show at the highest dose activity change, negative = inhibition, usual class: inhibitors. 1.2% of 300,000 active. Lassa virus pseudotype entry inhibition, cell reporter; calls by dose curve; tested in HEK293 cells; also: nearly all actives have a fitted effect of over 50% in size
* hit, by the source's call; ! = not confirmed by another sample; [ ] = dose if it differs, or a comment. This is a sample that favours compounds with a hit; in the whole collection about 7.2% have one here. Unless noted, calls follow the shape of the dose curve; as a rule, active = well fitted curve in the direction sought with a large enough effect; inconclusive = small, poorly fitted or top-dose-only effect, or another doubt; inactive = no such curve, though single readings can be large; an effect the other way counts as inactive or inconclusive. % is scaled to controls: 0 for no effect and ±100 for the full control effect; potency is read from the fitted curve at half-maximal effect.

How did Cc1ccc(-n2nc(C)c3c(C)c(CCC(=O)NCC4CCCO4)c(=O)n(C)c32)cc1 (stereo unspecified) do in these assays?
Sm TGR inh: -19%; RE007 growth inh: -8%; FMDV inh: inconclusive; HCV inh: -26%

Results for Cc1nc(N2CCN(C(=O)COc3ccccc3)CC2)c2c(C)c(C)sc2n1 ?
Sm TGR inh: -3%; Marburg entry inh: inconclusive; RE007 growth inh: -3%; FMDV inh: inconclusive; HCV inh: 13µM*; Lassa entry inh: inconclusive

How did N#C/C(=C/c1ccc(N2CCCCCC2)o1)c1ccc(Cl)cc1 do in these assays?
Sm TGR inh: inconclusive; Marburg entry inh: inconclusive; RE007 growth inh: 25µM*; FMDV inh: 25µM*; HCV inh: inconclusive; Lassa entry inh: -25%

What do the screens show for `CCOc1ccc(OCC)c(S(=O)(=O)N2CCN(c3cccc(C)c3C)CC2)c1`?
Sm TGR inh: 7%; Marburg entry inh: inconclusive; FMDV inh: -12%; Lassa entry inh: inconclusive

How did CCCCN(CC)Cc1ccc(CNC(=O)Nc2ccc(OCC)cc2)o1 do in these assays?
Sm TGR inh: 2%; Marburg entry inh: inconclusive; RE007 growth inh: -11%; FMDV inh: -2%; HCV inh: 13µM*; Lassa entry inh: 2%

Results for CCCCOc1ccc(C(O)(CCN2CCOCC2)c2ccccc2)cc1 (stereo unspecified) ?
Sm TGR inh: 14µM*; RE007 growth inh: -5%; FMDV inh: -4%; HCV inh: inconclusive

Results for Cc1cccc(NC(=O)c2ccc(Cl)c(S(=O)(=O)N3CCc4ccccc43)c2)n1 ?
Sm TGR inh: -19%; RE007 growth inh: 2%; FMDV inh: inconclusive; HCV inh: inconclusive

Results for COc1cc2c(cc1NC(=O)CSc1nnc(Cc3cccs3)n1Cc1ccco1)oc1ccccc12 ?
Sm TGR inh: -17%; Marburg entry inh: inconclusive; RE007 growth inh: -7%; FMDV inh: inconclusive; HCV inh: 2µM*; Lassa entry inh: -9%

How did Cc1ccc(S(=O)(=O)N2CCN(C(=O)N(c3ccccc3)c3ccccc3)CC2)cc1 do in these assays?
Sm TGR inh: -2%; Marburg entry inh: 18µM*; RE007 growth inh: 6%; FMDV inh: 0%; HCV inh: inconclusive; Lassa entry inh: inconclusive

How did CN1C(=O)CC(Nc2cccc3cccc(N)c23)C1=O (stereo unspecified) do in these assays?
Sm TGR inh: 32µM*; Marburg entry inh: 2%[46.1 µM]; RE007 growth inh: -26%; FMDV inh: -10%; HCV inh: 5%; Lassa entry inh: -25%[46.1 µM]

How did COc1ccccc1N(CC(=O)NCCSCc1ccccc1)S(=O)(=O)c1ccccc1 do in these assays?
RE007 growth inh: -17%; FMDV inh: inconclusive

Results for CCN(CC)N=Nc1ccc(S(=O)(=O)Nc2nc(C)cc(C)n2)cc1 ?
Sm TGR inh: 11µM*!; Marburg entry inh: -18%[46.1 µM]; RE007 growth inh: 3%; FMDV inh: 52%; HCV inh: 2%; Lassa entry inh: -12%[46.1 µM]

What do the screens show for `Cc1cnc(C)c(-c2cc(F)cc3c2OC(CNC(=O)c2cc(Cl)ccc2F)C3)n1` (stereo unspecified)?
FMDV inh: -7%

Results for CCOC(=O)c1c(C)[nH]c(C)c1S(=O)(=O)N(C)CC(=O)Nc1ccc(OC)cc1 ?
Sm TGR inh: 41%; FMDV inh: -5%; Lassa entry inh: -1%[46.1 µM]

How did Cc1cc(C(=O)CS(=O)(=O)c2ccc(F)cc2)cc(C)c1O do in these assays?
Sm TGR inh: 14µM*; Marburg entry inh: inconclusive; RE007 growth inh: 43%; FMDV inh: 40%; HCV inh: 18%; Lassa entry inh: 25%

How did Cc1cnc(-n2ncc(C(=O)NCC3CCCN(C)C3)c2C)nc1-c1cccs1 (stereo unspecified) do in these assays?
FMDV inh: -4%

What do the screens show for `COCCCN(C(=O)c1cc(-c2ccco2)nc2ccccc12)c1c(N)n(Cc2ccccc2)c(=O)[nH]c1=O`?
Sm TGR inh: 16µM*; Marburg entry inh: -13%; RE007 growth inh: -4%; FMDV inh: -2%; HCV inh: 0%[8.37 µM]; Lassa entry inh: 5%

How did Cc1ccsc1CN1CCc2nnc(CCNC(=O)c3ccc(F)cc3)n2CC1 do in these assays?
FMDV inh: -4%

How did COc1ccc2[nH]cc(CCNc3ncncc3-c3cccc(C#N)c3)c2c1 do in these assays?
FMDV inh: -23%

How did CCOc1cc(/C=N/Nc2ncnc(Cl)c2N)ccc1O do in these assays?
Sm TGR inh: -26%; Marburg entry inh: 0%; FMDV inh: -17%; HCV inh: -22%; Lassa entry inh: 8%

Results for COc1ccc(-c2cc(C(F)(F)F)nc(S(=O)(=O)CCCC(=O)Nc3cccc(O)c3)n2)cc1OC ?
Sm TGR inh: 35µM*; Marburg entry inh: inconclusive; RE007 growth inh: -11%; FMDV inh: 20µM*; HCV inh: 11µM*; Lassa entry inh: inconclusive

Results for CCOc1ccccc1CNC(=O)c1ccc2c(c1)N(Cc1ccc(C)cc1)CCS2 ?
Sm TGR inh: -1%; Marburg entry inh: inconclusive; FMDV inh: 4%

How did COc1ccc(NC(=O)CSc2nnc3n2CCCCC3)cc1S(=O)(=O)N1CCOCC1 do in these assays?
Sm TGR inh: -13%; RE007 growth inh: -2%; FMDV inh: 2%; HCV inh: -8%

Results for COc1ccccc1Nc1c2c(nc3ccc(NC(=O)c4ccc(OC)c(OC)c4)cc13)CCCC2 ?
Sm TGR inh: 0%; Marburg entry inh: 2.2µM*; FMDV inh: inconclusive; Lassa entry inh: inconclusive

How did COc1cccc2c1C(=O)c1c(O)c3c(c(O)c1C2=O)C[C@@](O)(C(=O)CO)C[C@@H]3OC1CC(N)C(O)C(C)O1 (stereo partly specified) do in these assays?
Marburg entry inh: 0.5µM*; RE007 growth inh: -11%; FMDV inh: -13%; HCV inh: 1µM*; Lassa entry inh: inconclusive

Results for COc1cc(C2c3c(-c4cc(C)ccc4O)n[nH]c3C(=O)N2CCCO)ccc1OCCC(C)C (stereo unspecified) ?
Sm TGR inh: -2%; Marburg entry inh: inconclusive; FMDV inh: inconclusive; Lassa entry inh: inconclusive

Results for CCOc1ccc(C(=O)Nc2ccc3c(c2)OCCO3)cc1OC ?
Sm TGR inh: -1%; Marburg entry inh: inconclusive; RE007 growth inh: -19%; FMDV inh: 0%; HCV inh: inconclusive; Lassa entry inh: -30%

Results for CN(C)c1ccc(/C=C2\SC(=O)N(CCc3nnc(N)s3)C2=O)cc1 ?
Sm TGR inh: -4%; Marburg entry inh: 1.1µM*; RE007 growth inh: -5%; FMDV inh: -60%; HCV inh: -18%; Lassa entry inh: inconclusive
